Percent Effect data for 40 molecules are collected here from ChEMBL document CHEMBL3988442, “University of Dundee, Small-Polar-MMV Screening Library” (2021).

The first assay deals with T1, Aspartate--tRNA(Asp/Asn) ligase (Mycobacterium tuberculosis (strain ATCC 25618 / H37Rv)) (UniProt P9WFW3).
T1 sequence (whole entry): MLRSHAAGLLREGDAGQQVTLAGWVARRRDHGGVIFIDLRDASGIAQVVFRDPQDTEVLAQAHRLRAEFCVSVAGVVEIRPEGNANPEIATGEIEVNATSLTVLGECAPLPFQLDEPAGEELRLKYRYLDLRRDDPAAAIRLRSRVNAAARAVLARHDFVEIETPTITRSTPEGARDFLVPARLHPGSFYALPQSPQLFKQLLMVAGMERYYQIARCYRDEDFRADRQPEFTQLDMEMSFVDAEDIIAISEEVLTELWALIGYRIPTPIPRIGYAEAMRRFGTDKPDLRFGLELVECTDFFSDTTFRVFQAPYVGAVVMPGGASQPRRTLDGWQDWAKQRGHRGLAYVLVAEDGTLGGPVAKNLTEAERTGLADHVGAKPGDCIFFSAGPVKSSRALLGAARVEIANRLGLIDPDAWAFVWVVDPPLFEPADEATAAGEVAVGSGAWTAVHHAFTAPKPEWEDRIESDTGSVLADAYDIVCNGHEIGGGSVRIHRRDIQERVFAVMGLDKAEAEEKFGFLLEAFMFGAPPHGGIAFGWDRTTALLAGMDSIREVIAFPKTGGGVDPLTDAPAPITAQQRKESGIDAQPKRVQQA
As to the kind of experiment: Assay for Asp RNA synthetase-1 from Mycobacterium tuberculosis. It is filed as functional. Details: scale not given: direction of the effect not stated beside the values. The note with it: 30 µM.
For the molecule `Cc1nnc(Nc2cccc(C3CCN(CCO)CC3)n2)s1`, the Percent Effect was -2.1%.

`Cn1cc(C(=O)N2CC[C@@H]3[C@@H]2CCN3Cc2cccc(F)c2)cn1`: the Percent Effect is -0.0764%.

Regarding `Cc1cc(C[C@@H]2CCC[C@H]2NCc2cc(C)c(O)c(C)c2)on1`, the Percent Effect was determined as 2.31%.

As to `C[C@]1(O)CCN(Cc2cncs2)C[C@@H]1Oc1cccc(F)c1`, the Percent Effect was -1.46%.

Take `O=C(O)CCc1cc2n(n1)CCCN(C(=O)c1ccc3cc[nH]c3c1)C2`: the Percent Effect is -1.19%.

As for `O=C(O)c1c[nH]c2cc(NS(=O)(=O)c3cccc(Cl)c3F)ccc12`, the Percent Effect stood at 2.61%.

In the case of `CCS(=O)(=O)NC[C@]12COC[C@H]1CN(Cc1cccc(OC)c1)C2`, the Percent Effect worked out at 0.596%.

In the case of `COc1cc(CNCCc2nc(C)cs2)cc2c1OCCO2`, the Percent Effect is -4.99%.

`CC(C)N(C)CC(=O)N1CCCC(c2ccc(C(=O)O)cc2)C1` (stereo not given): the Percent Effect is -4.14%.

Take `Cc1occc1C(=O)N1CCC2(CC1)NC(=O)CC2c1cnn(C)c1` (stereo not given): the Percent Effect was -0.199%.

On to `CS(=O)(=O)NC[C@H]1OC[C@@H]2CCN(Cc3ccc(F)cc3)C[C@@H]21`, for which the Percent Effect was 0.903%.

Consider `Cc1ccccc1C(=O)Nc1cnn(CC(=O)NC2CCCC2)c1`, for which the Percent Effect was determined as 2.07%.

On to `CC1CN(CC(=O)NC(=O)NCc2ccccc2)CCO1` (stereo not given), for which the Percent Effect is -6.29%.

Take `Cn1cc(C2CC(=O)NC23CCN(c2ncc(F)cn2)CC3)cn1` (stereo not given): the Percent Effect is 0.844%.

As for `Cc1ncc(CNC(=O)CCc2cccc(F)c2)c(C2CCCN2C)n1` (stereo not given), the Percent Effect is 1.77%.

As to `Cc1noc(C2CCN(Cc3cc(=O)n(C)c(=O)n3C)CC2)n1`, the Percent Effect was -4.37%.

With `CCCN1CCC(NC(=O)NCCc2nc(CC)c(C)s2)CC1`, the Percent Effect was -5.93%.

`CCCc1noc(CCC(=O)NC(C)c2nnc3n2CCCCC3)n1` (stereo not given): the Percent Effect is -4.13%.

As to `CCc1nccc(CN2CCCC(c3nn(C)c(=O)n3CC)C2)n1` (stereo not given), the Percent Effect is 1.68%.

On to `CC(=O)N1CCN(C(=O)c2cc(-n3cnnn3)ccc2Cl)CC1`, for which the Percent Effect is -1.41%.

The target of the next assay is Shiga toxin 2 (Escherichia coli O157:H7) (UniProt P09385+P09386). In words: E. coli 0.157:H7 Shiga Toxin SOP - stx2 screening assay. It is filed as functional. More on the design: scale not given: direction of the effect not stated beside the values. The note with it: 30 µM.
For `COCC1c2nnn(CC3CC3)c2CCN1C(=O)Cc1cccs1` (stereo not given), the Percent Effect is -2.97%.

Regarding `Nc1cc(CCCNC(=O)NC2CC2)nn1-c1ccccc1`, the Percent Effect is -2.96%.

Regarding `c1cc(OCc2ccc3c(c2)OCO3)ccc1CNC1CC1`, the Percent Effect is -108%.

Consider `CC(C)n1ccnc1C1CCN(Cc2ccc(Cl)c(F)c2)CC1`, for which the Percent Effect is -39.8%.

As for `Cc1ccc(N(CC(=O)c2ccc(Br)cc2)C2=NCCCCC2)cc1`, the Percent Effect is -13.7%.

Consider `Cc1cccc(CN2C[C@@H]3CN(C(=O)c4ccsc4)C[C@@H]3C2=O)c1`, for which the Percent Effect is -27.2%.

With `Cc1noc(C)c1CN1CC[C@H]2OCC[C@@H](C(=O)N3CCCO3)[C@@H]2C1`, the Percent Effect was -15.4%.

Regarding `Cc1cccc(C2(C(=O)NCCCn3cccn3)CC2)c1`, the Percent Effect is -5.42%.

Take `Cn1cc(Cl)cc1C(=O)N1CCCN(Cc2cccs2)CC1`: the Percent Effect turned out to be 19.8%.

Turning to `O=C(NCC(O)c1ccc(F)c(F)c1)c1cccnc1OCC(F)(F)F` (stereo not given), the Percent Effect was -9.04%.

Take `O=C(c1ccc(C2CCCO2)s1)N1CCN(c2ccccc2F)CC1` (stereo not given): the Percent Effect was -30.2%.

Regarding `COc1ncc(C2(O)CCN(Cc3ccccc3O)CC2)c(OC)n1`, the Percent Effect is -22.9%.

As to `Cc1ccc2c(ccn2CCC(=O)O)c1`, the Percent Effect is -8.69%.

With `Cc1nccn1-c1cccc(C2CCCN2S(=O)(=O)N(C)C)n1` (stereo not given), the Percent Effect was -8.96%.

Take `Cc1cc(N2CCC(c3nnc(CN(C)C)n3C3CC3)CC2)ccn1`: the Percent Effect is -33.5%.

Regarding `O=C(NCc1nn(-c2ccccc2)c2c1CCC2)N1CCSCC1`, the Percent Effect is 34%.

Take `CCc1ncc(CNC2CC(=O)N(CCc3cccc(Cl)c3)C2)cn1` (stereo not given): the Percent Effect was -24.9%.

Take `CC(NC(=O)N1CCN(CCc2ccccc2)CC1)c1nncn1C` (stereo not given): the Percent Effect is -13.8%.

Take `CS(=O)(=O)N1CC[C@]2(C[C@@H](OCC3CCC3)CO2)C1`: the Percent Effect was found to be 6.17%.

As for `CCCOCC(=O)NC1CCc2nc(C)cn2C1` (stereo not given), the Percent Effect came out at 7.61%.

Take `Cc1nnc(Nc2cccc(C3CCN(CCO)CC3)n2)s1`: the Percent Effect worked out at 2.64%.

Take `Cn1cc(C(=O)N2CC[C@@H]3[C@@H]2CCN3Cc2cccc(F)c2)cn1`: the Percent Effect is 0.579%.

For the molecule `Cc1cc(C[C@@H]2CCC[C@H]2NCc2cc(C)c(O)c(C)c2)on1`, the Percent Effect was -2.65%.

For `C[C@]1(O)CCN(Cc2cncs2)C[C@@H]1Oc1cccc(F)c1`, the Percent Effect was 35.4%.

As to `O=C(O)CCc1cc2n(n1)CCCN(C(=O)c1ccc3cc[nH]c3c1)C2`, the Percent Effect was -1.98%.

Turning to `O=C(O)c1c[nH]c2cc(NS(=O)(=O)c3cccc(Cl)c3F)ccc12`, the Percent Effect amounted to 12.3%.

Regarding `CCS(=O)(=O)NC[C@]12COC[C@H]1CN(Cc1cccc(OC)c1)C2`, the Percent Effect stood at 1.39%.

In the case of `COc1cc(CNCCc2nc(C)cs2)cc2c1OCCO2`, the Percent Effect amounted to 14.4%.

With `CC(C)N(C)CC(=O)N1CCCC(c2ccc(C(=O)O)cc2)C1` (stereo not given), the Percent Effect was found to be 18.4%.

Consider `Cc1occc1C(=O)N1CCC2(CC1)NC(=O)CC2c1cnn(C)c1` (stereo not given), for which the Percent Effect was -2.15%.

Regarding `CS(=O)(=O)NC[C@H]1OC[C@@H]2CCN(Cc3ccc(F)cc3)C[C@@H]21`, the Percent Effect is -21.2%.

With `Cc1ccccc1C(=O)Nc1cnn(CC(=O)NC2CCCC2)c1`, the Percent Effect is -6.1%.

For the molecule `CC1CN(CC(=O)NC(=O)NCc2ccccc2)CCO1` (stereo not given), the Percent Effect is -0.513%.

Consider `Cn1cc(C2CC(=O)NC23CCN(c2ncc(F)cn2)CC3)cn1` (stereo not given), for which the Percent Effect was -18.9%.

For `Cc1ncc(CNC(=O)CCc2cccc(F)c2)c(C2CCCN2C)n1` (stereo not given), the Percent Effect is -9.03%.

For `Cc1noc(C2CCN(Cc3cc(=O)n(C)c(=O)n3C)CC2)n1`, the Percent Effect was -1.09%.

Regarding `CCCN1CCC(NC(=O)NCCc2nc(CC)c(C)s2)CC1`, the Percent Effect was found to be 19.2%.

Take `CCCc1noc(CCC(=O)NC(C)c2nnc3n2CCCCC3)n1` (stereo not given): the Percent Effect is -15.1%.

Regarding `CCc1nccc(CN2CCCC(c3nn(C)c(=O)n3CC)C2)n1` (stereo not given), the Percent Effect was 10.8%.

In the case of `CC(=O)N1CCN(C(=O)c2cc(-n3cnnn3)ccc2Cl)CC1`, the Percent Effect was -21.8%.
